Assay [1] has as its target Bile acid receptor (Homo sapiens) (UniProt Q96RI1). As to the kind of experiment: ATG_IR1_CIS: Attagene CIS-FACTORIAL HepG2 Assay for human Nuclear Receptor Subfamily 1 Group H Member 4 (NR1H4), IR1 submotif (AID 2282946). Conditions: IR1 reporter transcription, actives raise or lower the signal. The method in brief: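 HepG2 cells transiently transfected with multiplexed cis-element reporter units read endogenous transcription factor activity. After 24 h compound exposure, reporter mRNA was quantified by RT-PCR, fluorescent labelling, HpaI digestion and capillary electrophoresis; bidirectional fitting versus DMSO baseline.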

A short description of assay [2]: ATG_GRE_CIS: Attagene CIS-FACTORIAL HepG2 Assay for human Glucocorticoid Response Elements (GRE) (AID 2282947). Conditions: HepG2 GRE cis-reporter, Attagene multiplex mRNA; actives raise or lower the signal. The gist of the method:
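Multiplexed cis-reporter mRNA induction, HepG2, 24 h post-dose. RT-PCR, FAM-labelled, HpaI-digested amplicons by CE. Bidirectional fit vs DMSO.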

Assay [3] is described as follows: ATG_ISRE_CIS: Attagene CIS-FACTORIAL HepG2 Assay for human Interferon Regulatory Factor 1 (IRF1) binding to an Interferon-Stimulated Response Element (ISRE) (AID 2282948). Conditions: HepG2 ISRE cis-reporter (Attagene), mRNA transcription readout; actives raise or lower the signal. The method in brief:
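Endogenous transcription factor activity read as reporter transcript abundance via RT-PCR and capillary electrophoresis. HepG2 cells transiently transfected, 24 h chemical exposure. Gain or loss fitted against DMSO baseline.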

Assay [4] in a line: ATG_M_06_CIS: Attagene CIS-FACTORIAL HepG2 Assay for M06 Transcription Factor (Internal Marker) (AID 2282950). The following applies: HepG2 Attagene CIS-FACTORIAL M06 internal marker reporter; actives raise or lower the signal. The method in brief:
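Serves as a background control readout. Transfected HepG2 exposed to compounds for 24 h, then reporter transcripts quantified by fluorescent RT-PCR and capillary electrophoresis. Both directions fitted against DMSO baseline.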

The target of assay [5] is Hepatocyte nuclear factor 6 (Homo sapiens) (UniProt Q9UBC0). In words: ATG_HNF6_CIS: Attagene CIS-FACTORIAL HepG2 Assay for human Hepatocyte Nuclear Factor 6 (HNF6) (AID 2282952). The following applies: HepG2 Attagene cis-factorial HNF6 reporter transcription; actives raise or lower the signal. The gist of the method: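 Endogenous factor activity read in transiently transfected HepG2 via promoter-regulated reporter transcripts. RNA harvested 24 h post-dosing, reverse-transcribed, PCR-amplified, FAM-labelled, HpaI-digested and resolved by capillary electrophoresis; fitted in both directions against DMSO.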

Assay [6] deals with Heat shock factor protein 1 (Homo sapiens) (UniProt Q00613). In words: ATG_HSE_CIS: Attagene CIS-FACTORIAL HepG2 Assay for human Heat Shock Transcription Factor 1 (HSE) (AID 2282953). The following applies: HepG2 HSE cis-reporter, Attagene RNA transcription; actives raise or lower the signal. The gist of the method:
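Endogenous transcription factor activity in transiently transfected HepG2, read as reporter mRNA by RT-PCR with fluorescent capillary electrophoresis after 24 h. Gain or loss of signal fitted versus DMSO baseline.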

A short description of assay [7]: ATG_MRE_CIS: Attagene CIS-FACTORIAL HepG2 Assay for human Metal Responsive Element (MRE) (AID 2282954). The following applies: HepG2 MRE cis-reporter transcription, Attagene multiplex; actives raise or lower the signal. The method in brief: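 Multiplexed cis-reporter assay in human HepG2 liver cells, 24 h incubation with test chemical. Reporter transcripts measured by RT-PCR and capillary electrophoresis; values from bidirectional curve fitting versus DMSO.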

In assay [8] the target is Paired box protein Pax-6 (Homo sapiens) (UniProt P26367). In words: ATG_Pax6_CIS: Attagene CIS-FACTORIAL HepG2 Assay for human Paired Box 6 (PAX6) (AID 2282956). Conditions: HepG2 CIS-FACTORIAL PAX6 reporter transcription, RNA readout; actives raise or lower the signal. The gist of the method: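 Read-out is reporter transcript level, measured by RT-PCR with fluorescent primer extension and capillary electrophoresis after 24 h dosing of transfected HepG2 cells. Activity in either direction fitted relative to DMSO control.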

Assay [9] in a line: ATG_PXRE_CIS: Attagene CIS-FACTORIAL HepG2 Assay for human Pregnane X Receptor Element (PXRE) (AID 2282957). The following applies: HepG2 Attagene CIS-FACTORIAL PXRE reporter, mRNA; actives raise or lower the signal. The method in brief: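 Reporter transcripts under endogenous PXR-responsive cis-regulation quantified from total RNA of transfected HepG2 cells 24 h post-dosing, via RT-PCR with fluorescent primer extension and capillary electrophoresis. Gain or loss of signal fitted against DMSO baseline.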

The nature of assay [10]: ATG_RORE_CIS: Attagene CIS-FACTORIAL HepG2 Assay for human RAR-related Orphan Receptor Element (RORE) (AID 2282959). Conditions: HepG2 Attagene cis-factorial RORE reporter, mRNA; actives raise or lower the signal. The gist of the method: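 Multiplexed reporter assay measuring mRNA induction from a cis promoter element in transiently transfected HepG2 cells after 24 h treatment. Detection via RT-PCR and capillary electrophoresis fluorescence; DMSO serves as baseline.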

A short description of assay [11]: ATG_Sox_CIS: Attagene CIS-FACTORIAL HepG2 Assay for human SRY-box transcription factor (SOX) (AID 2282960). Conditions: HepG2 Attagene cis-factorial SOX reporter, mRNA; actives raise or lower the signal. The gist of the method:
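Cells were transfected with reporter constructs under cis-regulatory promoters, then exposed to chemicals for 24 h. Reporter transcripts were quantified by fluorescence after RT-PCR and capillary electrophoresis; activity was fitted in both directions against DMSO.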

Assay [12] is described as follows: ATG_SREBP_CIS: Attagene CIS-FACTORIAL HepG2 Assay for human Sterol Regulatory Element Binding (SREBP) (AID 2282962). The following applies: HepG2 Attagene cis-factorial SREBP reporter, mRNA; actives raise or lower the signal. The method in brief: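 Endogenous SREBP activity read as cis-element-driven reporter transcript in transiently transfected HepG2, 24 h post-dosing; quantified via RT-PCR plus capillary electrophoresis of fluorescent fragments. Gain or loss of signal fitted relative to DMSO baseline.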

For assay [13], the target named is Signal transducer and activator of transcription 3 (Homo sapiens) (UniProt P40763). As to the kind of experiment: ATG_STAT3_CIS: Attagene CIS-FACTORIAL HepG2 Assay for human Signal Transducer and Activator of Transcription 3 (STAT3) (AID 2282963). Conditions: HepG2, Attagene cis-factorial STAT3 reporter transcription; actives raise or lower the signal. The method in brief:
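Cis-factorial format: endogenous transcription factors in HepG2 drive transfected reporter units. After 24 h treatment, reporter RNA was reverse-transcribed, amplified, FAM-labelled and HpaI-digested before CE analysis; activity scored in both directions against DMSO.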

A short description of assay [14]: ATG_TCF_b_cat_CIS: Attagene CIS-FACTORIAL HepG2 Assay for human T-Cell-Factor with beta-catenin (TCF/b-cat) (AID 2282965). The following applies: HepG2 TCF/beta-catenin cis-reporter transcription, actives raise or lower the signal. The gist of the method:
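Endogenous transcription factor activity is captured through cis-promoter reporter constructs transiently introduced into human HepG2 liver cells. Induced reporter mRNA is measured after 24 h and fitted bidirectionally relative to DMSO.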

Assay [15] is described as follows: ATG_M_32_CIS: Attagene CIS-FACTORIAL HepG2 Assay for M32 Transcription Factor (Internal Marker) (AID 2282949).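 Further: background control marker of the multiplexed CIS panel rather than a real target.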 The following applies: HepG2 Attagene cis-factorial M32 reporter, mRNA; actives raise or lower the signal. The gist of the method: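 Transient MRTU transfection of HepG2; 24 h compound treatment; TriZol RNA, oligo(dT) RT, reporter PCR, 6-FAM primer extension, HpaI cut, CE. Gain/loss of signal vs DMSO.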

Assay [16] addresses Hypoxia-inducible factor 1-alpha (Homo sapiens) (UniProt Q16665). In words: ATG_HIF1a_CIS: Attagene CIS-FACTORIAL HepG2 Assay for human Hypoxia Inducible Factor 1 (HIF1A) (AID 2282951). The following applies: HepG2 Attagene cis-factorial HIF1a reporter transcription; actives raise or lower the signal. The method in brief:
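HepG2, transient cis-reporter library, 24 h dosing. RNA → RT (oligo dT) → PCR → 6-FAM primer extension → HpaI → CE. Bidirectional curve fit vs DMSO.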

Assay [17] can be described thus: ATG_PPRE_CIS: Attagene CIS-FACTORIAL HepG2 Assay for human Peroxisome Proliferator-activated Response Element (PPRE) (AID 2282958). The following applies: HepG2 PPRE cis-element reporter, Attagene transcription factor profiling; actives raise or lower the signal. The method in brief:
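Transcript-level reporter induction in transfected HepG2 cells after 24 h chemical exposure, quantified by fluorescence from RT-PCR products separated by capillary electrophoresis.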

The target of assay [18] is Transcription factor Sp1 (Homo sapiens) (UniProt P08047). In words: ATG_Sp1_CIS: Attagene CIS-FACTORIAL HepG2 Assay for human Specificity Protein 1 (Sp1) (AID 2282961). Conditions: HepG2 Sp1 cis-reporter transcription, actives raise or lower the signal. The gist of the method:
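Measures mRNA induction of an Sp1-linked reporter in HepG2 cells 24 h post-dosing. Multiplexed reporters read by RT-PCR and capillary electrophoresis; DMSO serves as negative control and baseline.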

The nature of assay [19]: ATG_TA_CIS: Attagene CIS-FACTORIAL HepG2 Assay for human TA Basal Promoter (AID 2282964). The following applies: HepG2 Attagene CIS-factorial TA basal promoter reporter; actives raise or lower the signal. The method in brief:
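Background-control readout: TA basal promoter reporter mRNA, fitted in both directions relative to DMSO. Measured by RT-PCR and capillary electrophoresis 24 hours after treating HepG2 human liver cells transiently carrying multiplexed cis-regulated reporter constructs.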

A short description of assay [20]: ATG_PBREM_CIS: Attagene CIS-FACTORIAL HepG2 Assay for human Phenobarbital-responsive Enhancer Module (PBREM) (AID 2282955). The following applies: HepG2 PBREM cis-reporter, Attagene multiplexed transcription; actives raise or lower the signal. The gist of the method:
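HepG2, transient MRTU transfection, 24 h dosing; RNA → oligo(dT) RT → PCR → 6-FAM extension → HpaI → CE. Bidirectional fit vs DMSO.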

Activity calls are given as the source filed them. How the source made its calls: active means hit-call score of the fitted dose curve at least 0.9, where 1 is the maximum; inactive means score below 0.9.

Bile acid receptor (Homo sapiens), sequence (Q96RI1 whole entry, looked up): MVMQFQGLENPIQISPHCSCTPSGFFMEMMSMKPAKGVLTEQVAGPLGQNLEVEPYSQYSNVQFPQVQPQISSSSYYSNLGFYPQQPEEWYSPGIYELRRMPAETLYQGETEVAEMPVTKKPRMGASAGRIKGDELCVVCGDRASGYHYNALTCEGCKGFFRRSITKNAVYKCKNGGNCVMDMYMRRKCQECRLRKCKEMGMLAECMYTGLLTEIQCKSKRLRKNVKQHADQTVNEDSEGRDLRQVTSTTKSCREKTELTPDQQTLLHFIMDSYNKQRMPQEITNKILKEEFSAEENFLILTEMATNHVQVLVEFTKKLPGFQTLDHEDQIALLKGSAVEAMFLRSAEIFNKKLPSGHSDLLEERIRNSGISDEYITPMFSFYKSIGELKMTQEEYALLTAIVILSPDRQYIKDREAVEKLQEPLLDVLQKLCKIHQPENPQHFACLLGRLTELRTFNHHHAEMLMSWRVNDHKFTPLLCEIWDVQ
Transcription factor Sp1 (Homo sapiens), sequence (P08047 whole entry, looked up): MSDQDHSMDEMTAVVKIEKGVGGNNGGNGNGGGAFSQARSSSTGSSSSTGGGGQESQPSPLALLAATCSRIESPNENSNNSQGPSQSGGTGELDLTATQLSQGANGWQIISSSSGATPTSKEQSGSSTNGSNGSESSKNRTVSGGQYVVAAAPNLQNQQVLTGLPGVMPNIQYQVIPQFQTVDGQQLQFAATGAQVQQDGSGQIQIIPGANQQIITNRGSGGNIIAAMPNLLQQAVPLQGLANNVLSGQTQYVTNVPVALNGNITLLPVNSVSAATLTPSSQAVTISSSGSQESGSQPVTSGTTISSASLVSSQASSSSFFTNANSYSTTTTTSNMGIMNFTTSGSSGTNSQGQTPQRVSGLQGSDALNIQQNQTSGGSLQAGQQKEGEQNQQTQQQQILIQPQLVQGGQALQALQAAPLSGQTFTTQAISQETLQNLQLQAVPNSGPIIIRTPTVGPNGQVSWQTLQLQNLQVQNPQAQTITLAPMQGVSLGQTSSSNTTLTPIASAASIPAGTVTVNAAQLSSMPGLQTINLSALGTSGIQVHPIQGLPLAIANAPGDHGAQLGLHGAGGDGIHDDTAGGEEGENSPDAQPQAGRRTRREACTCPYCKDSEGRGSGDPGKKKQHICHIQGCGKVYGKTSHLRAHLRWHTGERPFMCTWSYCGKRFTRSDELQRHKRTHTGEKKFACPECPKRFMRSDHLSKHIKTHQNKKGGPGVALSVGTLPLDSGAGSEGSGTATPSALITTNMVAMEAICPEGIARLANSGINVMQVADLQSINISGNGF
Signal transducer and activator of transcription 3 (Homo sapiens), sequence (P40763 whole entry, looked up): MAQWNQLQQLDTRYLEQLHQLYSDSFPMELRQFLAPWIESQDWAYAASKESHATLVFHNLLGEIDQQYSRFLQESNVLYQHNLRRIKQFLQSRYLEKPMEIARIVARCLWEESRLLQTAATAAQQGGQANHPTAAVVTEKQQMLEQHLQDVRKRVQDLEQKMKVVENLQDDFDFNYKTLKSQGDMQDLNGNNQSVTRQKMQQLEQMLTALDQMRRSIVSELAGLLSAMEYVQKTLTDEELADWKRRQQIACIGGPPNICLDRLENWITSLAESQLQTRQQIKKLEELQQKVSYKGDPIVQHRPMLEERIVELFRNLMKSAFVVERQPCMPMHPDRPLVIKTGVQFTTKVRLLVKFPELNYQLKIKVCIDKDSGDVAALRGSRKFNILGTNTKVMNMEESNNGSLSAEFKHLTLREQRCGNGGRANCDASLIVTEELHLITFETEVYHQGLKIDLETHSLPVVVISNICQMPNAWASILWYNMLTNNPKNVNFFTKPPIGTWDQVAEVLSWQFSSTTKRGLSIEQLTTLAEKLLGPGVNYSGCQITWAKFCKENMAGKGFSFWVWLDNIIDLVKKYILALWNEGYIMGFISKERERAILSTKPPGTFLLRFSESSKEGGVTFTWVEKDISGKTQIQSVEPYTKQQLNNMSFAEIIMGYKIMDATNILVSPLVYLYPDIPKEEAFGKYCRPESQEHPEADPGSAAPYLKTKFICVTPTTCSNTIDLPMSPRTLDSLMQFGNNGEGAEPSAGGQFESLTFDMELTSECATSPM
Paired box protein Pax-6 (Homo sapiens), sequence (P26367 whole entry, looked up): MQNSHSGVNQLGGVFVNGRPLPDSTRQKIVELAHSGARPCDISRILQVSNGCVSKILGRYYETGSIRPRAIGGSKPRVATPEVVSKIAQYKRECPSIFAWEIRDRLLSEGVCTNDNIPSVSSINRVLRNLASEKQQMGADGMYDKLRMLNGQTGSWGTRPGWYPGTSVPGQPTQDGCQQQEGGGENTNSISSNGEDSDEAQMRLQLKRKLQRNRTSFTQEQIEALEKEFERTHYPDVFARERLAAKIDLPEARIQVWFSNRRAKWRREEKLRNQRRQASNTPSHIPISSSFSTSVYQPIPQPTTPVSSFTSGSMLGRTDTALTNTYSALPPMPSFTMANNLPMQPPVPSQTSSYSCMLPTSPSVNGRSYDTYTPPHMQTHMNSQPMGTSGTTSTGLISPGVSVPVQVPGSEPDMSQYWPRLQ
Hypoxia-inducible factor 1-alpha (Homo sapiens), sequence (Q16665 whole entry, looked up): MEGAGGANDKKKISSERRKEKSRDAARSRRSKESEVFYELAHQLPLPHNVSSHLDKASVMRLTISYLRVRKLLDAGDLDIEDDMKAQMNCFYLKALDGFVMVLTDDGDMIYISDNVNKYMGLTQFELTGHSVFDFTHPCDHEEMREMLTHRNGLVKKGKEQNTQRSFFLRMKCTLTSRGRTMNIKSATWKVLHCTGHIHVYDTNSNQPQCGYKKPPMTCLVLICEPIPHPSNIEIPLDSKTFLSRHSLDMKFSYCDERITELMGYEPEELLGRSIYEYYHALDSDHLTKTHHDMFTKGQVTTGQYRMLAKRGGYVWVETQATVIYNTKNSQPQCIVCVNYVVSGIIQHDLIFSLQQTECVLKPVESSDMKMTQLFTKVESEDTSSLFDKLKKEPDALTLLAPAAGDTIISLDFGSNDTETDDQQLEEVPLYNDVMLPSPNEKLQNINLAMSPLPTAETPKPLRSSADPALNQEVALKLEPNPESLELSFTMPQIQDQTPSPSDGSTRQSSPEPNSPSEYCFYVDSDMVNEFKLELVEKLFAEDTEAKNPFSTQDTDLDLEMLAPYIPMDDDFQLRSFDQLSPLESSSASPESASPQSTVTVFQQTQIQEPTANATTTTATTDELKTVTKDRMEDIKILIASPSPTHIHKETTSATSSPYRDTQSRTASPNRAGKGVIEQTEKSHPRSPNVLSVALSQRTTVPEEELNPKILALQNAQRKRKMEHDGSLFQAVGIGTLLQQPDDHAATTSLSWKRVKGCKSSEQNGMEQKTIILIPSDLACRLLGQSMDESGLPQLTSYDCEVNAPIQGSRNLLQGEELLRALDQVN
Hepatocyte nuclear factor 6 (Homo sapiens), sequence (Q9UBC0 whole entry, looked up): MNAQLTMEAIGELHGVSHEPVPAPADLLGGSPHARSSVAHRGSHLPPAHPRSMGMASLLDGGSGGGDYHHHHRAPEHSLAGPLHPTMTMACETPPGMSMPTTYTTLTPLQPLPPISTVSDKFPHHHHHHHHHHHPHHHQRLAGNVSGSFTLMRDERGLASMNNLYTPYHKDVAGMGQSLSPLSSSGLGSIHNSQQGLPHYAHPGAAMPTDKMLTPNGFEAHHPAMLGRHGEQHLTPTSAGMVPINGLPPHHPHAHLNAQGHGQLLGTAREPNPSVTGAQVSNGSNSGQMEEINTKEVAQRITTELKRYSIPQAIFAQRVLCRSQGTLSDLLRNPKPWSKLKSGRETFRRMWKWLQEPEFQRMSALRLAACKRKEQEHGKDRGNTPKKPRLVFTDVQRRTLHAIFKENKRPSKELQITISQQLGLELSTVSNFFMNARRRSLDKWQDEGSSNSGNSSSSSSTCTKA
Heat shock factor protein 1 (Homo sapiens), sequence (Q00613 whole entry, looked up): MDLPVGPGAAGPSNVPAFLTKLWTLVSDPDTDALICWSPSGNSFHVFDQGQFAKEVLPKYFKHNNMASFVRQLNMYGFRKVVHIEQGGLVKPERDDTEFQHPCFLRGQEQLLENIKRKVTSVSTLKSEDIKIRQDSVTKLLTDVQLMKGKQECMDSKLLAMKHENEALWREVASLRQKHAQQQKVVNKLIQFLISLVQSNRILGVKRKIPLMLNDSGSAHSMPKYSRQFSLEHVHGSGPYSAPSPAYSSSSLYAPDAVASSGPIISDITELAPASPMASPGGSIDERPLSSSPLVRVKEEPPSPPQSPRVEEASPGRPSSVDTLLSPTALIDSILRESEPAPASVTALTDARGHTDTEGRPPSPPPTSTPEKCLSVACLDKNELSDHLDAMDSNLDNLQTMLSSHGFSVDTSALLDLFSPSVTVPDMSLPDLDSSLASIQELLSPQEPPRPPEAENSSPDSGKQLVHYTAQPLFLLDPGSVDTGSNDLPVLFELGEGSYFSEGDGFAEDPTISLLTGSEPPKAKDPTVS

`CC(C)(C#N)c1cc(Cn2cncn2)cc(C(C)(C)C#N)c1`: the call in [1], in assay [2], in assay [3], in assay [4], in [5] and in assay [6] was inactive. Also, the call in [7], in assay [8], in [10], in assay [11], in assay [12] and in assay [13] was inactive. The molecule was called inactive in assay [14]. Further, the AC50 in assay [9] was 14.8 µM (active).
Consider `NNc1nc(-c2ccc(N)cc2)cs1`, for which the outcome in assay [1], in [3], in assay [15], in assay [4], in [16] and in assay [5] was inactive. The molecule was classed as inactive in assay [6], in assay [7], in assay [8], in [9], in [17] and in assay [10]. The outcome in [11], in assay [18], in assay [12], in assay [13], in assay [19] and in assay [14] was inactive.
As for `c1ccc(CCCc2ccccn2)cc1`, the result in [1], in assay [3], in assay [15], in [4], in assay [5] and in [6] was inactive. The molecule was called inactive in assay [8], in assay [10], in assay [11], in [18], in assay [12] and in [13]. In addition, the molecule was called inactive in assay [19] and in [14]. In addition, the AC50 was 81.5 µM (active) in [7] and 100 µM (active) in assay [9].
As to `CC(=O)C=CC1=C(C)CCCC1(C)C`, the result in assay [1], in assay [3], in assay [4], in [16], in assay [5] and in assay [6] was inactive. Also, the result in assay [10], in assay [11], in [12], in [13], in [19] and in assay [14] was inactive. The AC50 in assay [9] is 0.716 µM (active).
Consider `CCCCO`, for which the molecule was classed as inactive in [1], in assay [15], in [4], in assay [16], in [5] and in assay [6]. Further, the molecule was classed as inactive in [7], in assay [9], in [17], in [11], in assay [18] and in [12]. Also, the molecule was called inactive in assay [13], in assay [19] and in assay [14].
For `CCCC/C=C\CCCCCCCCCC=O`, the molecule was called inactive in assay [1], in [3], in [15], in assay [4], in [5] and in assay [6]. For the same molecule, the molecule was called inactive in assay [7], in [20], in [8], in assay [9], in assay [17] and in [10]. Also, the molecule was called inactive in [11], in [18], in assay [12], in assay [13], in [19] and in assay [14].
Turning to `OCC(CO)(CO)COCC(CO)(CO)CO`, the molecule was called inactive in [1], in assay [3], in assay [15], in assay [4], in assay [16] and in assay [5]. Further, the outcome in assay [6], in assay [7], in assay [20], in assay [8], in assay [9] and in assay [10] was inactive. Besides, the call in assay [11], in [18], in assay [12], in assay [13], in assay [19] and in assay [14] was inactive.
As for `CC(=O)/C=C/C1=C(C)CCCC1(C)C`, the call in assay [1], in assay [15], in assay [4], in assay [5], in assay [6] and in assay [7] was inactive. Also, the call in assay [8], in assay [10], in assay [11], in assay [18], in assay [12] and in [13] was inactive. Besides, the result in assay [19] and in [14] was inactive. In addition, the AC50 in assay [9] is 1.42 µM (active).

The record behind these values is PubChem BioAssay (EPA / NIEHS).
